PubChem BioAssay
Values without a mark were called inactive. For part of these data: Measured potencies and affinities stand elsewhere. Active and inactive are the calls of the source. Unless noted, how the calls were made is not given here.

Assays:
[1] = antimalarial activity against Dd2 strain (AID 2302;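 active means growth inhibition above 50% at the single 2 µM test dose, taken to imply half-maximal potency below 2 µM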;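 further: 0% = DMSO untreated growth and 100% = chloroquine plus artemisinin killed control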); settings: P. falciparum Dd2 in RBCs, LDH growth readout, 72 h; at 2 µM; hits give high values
[2] = HepG2 cytotoxicity, primary screen, cytotoxicity control for P. falciparum antimalarial project, cell-based, ATP luminescence (AID 2303;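 active means inhibition above 50%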;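 further: 0% = DMSO wells and 100% = digitonin-killed cells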); settings: HepG2 viability, 24-48 h, at 10 µM, hits give high values
[3] = target: L-lactate dehydrogenase (Plasmodium falciparum (isolate CDC / Honduras)) (UniProt Q27743); assay: PfLDH activity inhibition – cell lysate, 3D7 strain, counter-screen for P. falciparum growth inhibition project (AID 2304);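 further: 0% = vehicle and 100% = reference inhibitor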; settings: P. falciparum 3D7 crude extract, LDH APAD/NBT absorbance; at 2 µM; hits give high values
[4] = inhibition of 3D7 malaria parasite growth – strain 3D7 (AID 2306);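 further: 0% = DMSO wells and 100% = chloroquine plus artemisinin control wells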; settings: P. falciparum 3D7 erythrocytic growth, LDH absorbance, 72 h; at 2 µM; hits give high values
[5] = target: Calcium-dependent protein kinase 1 (Plasmodium falciparum (isolate 3D7)) (UniProt P62344); assay: PfCDPK1 kinase inhibitors, biochemical, TCAMS library (AID 1159585; cut-off not given, nearly all actives have IC50 up to about 0.98 µM;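 further: inhibitors leave more ATP so luminescence rises with inhibition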); settings: recombinant PfCDPK1, Kinase-Glo ATP depletion luminescence
[6] = target: Plasmodium falciparum protein kinase 6 (PK6, PF3D7_1337100) (UniProt Q8IDW1); assay: PfPK6 kinase inhibitors, biochemical, TCAMS library (AID 1159586); settings: recombinant PfPK6, Kinase-Glo ATP depletion luminescence
[7] = target: Protein kinase 7 (PK7), Plasmodium falciparum 3D7 (PF3D7_0213400) (UniProt Q7YTF7); assay: inhibition of Plasmodium PK7 catalytic activity – biochemical, TCAMS antimalarial set, Kinase-Glo luminescence (AID 1159587); settings: recombinant PfPK7, Kinase-Glo ATP depletion luminescence
[8] = target: Calcium-dependent protein kinase 4 (Plasmodium falciparum (isolate 3D7)) (UniProt Q8IBS5); assay: PfCDPK4 kinase inhibitors, biochemical, TCAMS library (AID 1159588; cut-off not given, nearly all actives have IC50 up to about 0.91 µM); settings: recombinant PfCDPK4, Kinase-Glo ATP depletion luminescence
Calcium-dependent protein kinase 4 (Plasmodium falciparum (isolate 3D7)), sequence (Q8IBS5 whole entry, looked up): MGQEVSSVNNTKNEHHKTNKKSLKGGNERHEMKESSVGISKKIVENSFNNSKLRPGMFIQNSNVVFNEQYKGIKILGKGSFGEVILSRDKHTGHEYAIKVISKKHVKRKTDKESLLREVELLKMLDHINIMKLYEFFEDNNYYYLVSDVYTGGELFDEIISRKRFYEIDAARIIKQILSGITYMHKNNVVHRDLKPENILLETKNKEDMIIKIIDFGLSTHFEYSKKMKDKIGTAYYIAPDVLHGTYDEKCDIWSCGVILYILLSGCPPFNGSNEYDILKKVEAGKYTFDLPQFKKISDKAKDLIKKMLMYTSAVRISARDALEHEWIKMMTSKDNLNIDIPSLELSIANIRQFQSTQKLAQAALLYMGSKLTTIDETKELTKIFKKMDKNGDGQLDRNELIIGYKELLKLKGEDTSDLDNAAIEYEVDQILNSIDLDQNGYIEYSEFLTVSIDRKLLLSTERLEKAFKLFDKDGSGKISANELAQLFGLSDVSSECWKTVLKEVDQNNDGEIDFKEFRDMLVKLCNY

Calcium-dependent protein kinase 1 (Plasmodium falciparum (isolate 3D7)), sequence (P62344 whole entry, looked up): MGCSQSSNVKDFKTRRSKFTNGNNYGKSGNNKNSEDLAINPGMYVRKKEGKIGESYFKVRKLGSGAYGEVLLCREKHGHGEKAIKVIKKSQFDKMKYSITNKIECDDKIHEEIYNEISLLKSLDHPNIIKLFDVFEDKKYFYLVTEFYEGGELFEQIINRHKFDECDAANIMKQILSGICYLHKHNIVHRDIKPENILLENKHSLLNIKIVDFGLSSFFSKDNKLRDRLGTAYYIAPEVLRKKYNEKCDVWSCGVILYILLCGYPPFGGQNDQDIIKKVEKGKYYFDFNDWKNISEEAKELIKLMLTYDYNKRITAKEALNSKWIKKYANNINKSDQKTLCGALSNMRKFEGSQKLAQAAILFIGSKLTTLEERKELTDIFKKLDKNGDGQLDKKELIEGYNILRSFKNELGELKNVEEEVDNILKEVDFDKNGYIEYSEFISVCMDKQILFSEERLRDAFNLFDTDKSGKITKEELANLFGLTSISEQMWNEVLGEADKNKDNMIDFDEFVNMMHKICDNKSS
Protein kinase 7 (PK7), Plasmodium falciparum 3D7 (PF3D7_0213400), sequence (Q7YTF7 1-343): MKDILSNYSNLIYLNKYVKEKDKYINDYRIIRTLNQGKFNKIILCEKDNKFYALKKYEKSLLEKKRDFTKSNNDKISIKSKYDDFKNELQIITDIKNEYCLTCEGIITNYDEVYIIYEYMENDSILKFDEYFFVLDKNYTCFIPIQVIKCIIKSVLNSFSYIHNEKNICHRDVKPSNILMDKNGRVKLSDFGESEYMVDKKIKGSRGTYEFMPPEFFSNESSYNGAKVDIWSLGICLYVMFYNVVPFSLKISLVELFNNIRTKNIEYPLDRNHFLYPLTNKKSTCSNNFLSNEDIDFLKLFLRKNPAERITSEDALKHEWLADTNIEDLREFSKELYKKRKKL
L-lactate dehydrogenase (Plasmodium falciparum (isolate CDC / Honduras)), sequence (Q27743 whole entry, looked up): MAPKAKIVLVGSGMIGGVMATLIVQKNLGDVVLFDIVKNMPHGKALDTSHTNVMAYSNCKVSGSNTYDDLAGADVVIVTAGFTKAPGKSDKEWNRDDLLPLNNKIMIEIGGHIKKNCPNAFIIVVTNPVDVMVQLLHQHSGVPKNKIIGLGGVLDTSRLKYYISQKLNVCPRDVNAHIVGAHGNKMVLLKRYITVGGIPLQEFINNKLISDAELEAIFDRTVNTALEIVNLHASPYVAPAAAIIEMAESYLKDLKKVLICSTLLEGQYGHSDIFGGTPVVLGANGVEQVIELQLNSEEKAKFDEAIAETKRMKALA
Plasmodium falciparum protein kinase 6 (PK6, PF3D7_1337100), sequence (Q8IDW1 1-305): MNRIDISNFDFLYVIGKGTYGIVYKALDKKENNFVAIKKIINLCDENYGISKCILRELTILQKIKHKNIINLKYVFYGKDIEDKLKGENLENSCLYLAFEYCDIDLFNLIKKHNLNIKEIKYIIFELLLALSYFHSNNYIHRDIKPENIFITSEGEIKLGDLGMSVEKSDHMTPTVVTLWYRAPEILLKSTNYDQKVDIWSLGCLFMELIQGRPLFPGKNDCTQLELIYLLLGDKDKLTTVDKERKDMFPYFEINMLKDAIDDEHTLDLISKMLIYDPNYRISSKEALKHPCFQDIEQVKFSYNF

SMILES | growth inhibition [1] | inhibition [2] | inhibition [3] [%] | growth inhibition [4] | outcome [5] | outcome [6] | outcome [7] | outcome [8]
Cc1cc(NC(=O)Nc2ccc(C(C)C)cc2)c2ccccc2n1 | 16% | 7% | -1 | 99% (active) | inactive | inactive | inactive | inactive
CO/C(=C\C=C\c1cc2cc(Cl)c(Cl)cc2[nH]1)C(=O)Nc1ccc(NCCN(C)C)nc1 | 56% (active) | 27% | -1 | 93% (active) | inactive | inactive | inactive | inactive
Cc1cccc2[nH]c(-c3cccc(-c4ccc(NC(=O)C(C)C(=O)NC(C)C)cc4)c3)nc12 (stereo not drawn) | 26% | 13% | -3 | 85% (active) | inactive | inactive | inactive | inactive
Cc1cccc2[nH]c(-c3cccc(-c4cccc(C(=O)NCCN5CCCC5)c4)c3)nc12 | 75% (active) | 21% | 1 | 100% (active) | inactive | inactive | inactive | inactive
COC(=O)COc1cc(C(=O)NCCCCN2CCC(c3ccc4c(c3OC)CCCC4)CC2)ccc1-c1ccc(Cl)cc1 | 21% | 32% | 2 | 97% (active) | inactive | inactive | inactive | inactive
O=C(Cc1ccccc1)NC1(c2ccccc2)CCN(CCc2c[nH]c3ccc(F)cc23)CC1 | 62% (active) | 29% | 2 | 87% (active) | inactive | inactive | inactive | inactive
CCCOc1cc(NC(=O)Nc2ccnc3ccccc23)cc(OCCC)c1 | 98% (active) | 6% | -1 | 102% (active) | inactive | inactive | inactive | inactive
CCCN(CC1CC1)c1ncc(-c2ccccc2CNCc2ccccc2O)cn1 | 98% (active) | 4% | -4 | 100% (active) | inactive | inactive | inactive | inactive
O=C(Cc1cccc2ccccc12)N1CCc2cc3nccc(N4CCN5CCC[C@H]5C4)c3cc21 | 99% (active) | 3% | 2 | 101% (active) | inactive | inactive | inactive | inactive
CN1CCN(CCCN(Cc2csc(-c3ccc(CNCc4ccccc4)cc3)n2)C(=O)c2cc(F)cc(F)c2)CC1 | 53% (active) | 60% (active) | -2 | 97% (active) | inactive | inactive | inactive | inactive
CN1CCN(CC(=O)Nc2ccc(-c3csc(-c4nc5ccccc5[nH]4)c3)cc2)CC1 | 46% | 6% | -4 | 99% (active) | inactive | inactive | inactive | inactive
O=C(CN1CCC(NCc2cnc(-c3ccc(Cl)cc3)[nH]2)CC1)N1CCc2ccccc21 | 5% | 11% | -8 | 100% (active) | inactive | inactive | inactive | inactive
CCc1ccc2nc(-c3ccc(F)cc3)nc(SCC(=O)Nc3sc(C)c(C)c3C#N)c2c1 | 5% | -15% | 1 | 98% (active) | inactive | inactive | inactive | inactive
CC(CN1CCN(C)CC1)C(=O)Nc1cccc(-c2cccc(-c3nc4ccc(F)cc4[nH]3)c2)c1 (stereo not drawn) | 78% (active) | 23% | -2 | 101% (active) | inactive | inactive | inactive | inactive
Cc1ccccc1CCNC(=O)c1ccc(N2CCN(c3ccncc3)CC2)nc1 | 20% | 10% | -3 | 95% (active) | inactive | inactive | inactive | inactive
COc1ccc(NS(=O)(=O)c2cccc(C(=O)Nc3ccc(C(F)(F)F)cc3)c2)cc1N1CCN(CC(C)C)CC1 | 4% | 5% | 2 | 94% (active) | inactive | inactive | inactive | inactive
O=C(C1CCCC1)N1CCOC(CCN2CCC(c3ccccc3)CC2)(c2ccc(Cl)c(Cl)c2)C1 (stereo not drawn) | 77% (active) | 16% | 0 | 88% (active) | inactive | inactive | inactive | inactive
CCc1cn(C)c2c(N3CCCC3=O)cc(C(=O)N[C@@H](Cc3ccccc3)[C@H](O)CNC(C)(C)c3cccc(C(F)(F)F)c3)cc12 | 97% (active) | 22% | 0 | 97% (active) | inactive | inactive | inactive | inactive

SMILES | growth inhibition [1] | inhibition [2] | inhibition [3] [%] | growth inhibition [4] | outcome [5] | outcome [6] | outcome [7] | outcome [8]
COc1cccc2cc(C(=O)N[C@@H](CC(C)C)C(=O)N[C@H](/C=N/NC(=O)OC(C)(C)C)CC(=O)OC(C)(C)C)oc12 | 57% (active) | 4% | 0 | 85% (active) | inactive | inactive | inactive | inactive
CCN1CCN(CCCNc2c3ccc(Cl)cc3nc3ccc(OC)cc23)CC1 | 100% (active) | 34% | -5 | 97% (active) | inactive | inactive | inactive | inactive
COc1ccc(C2N=C(N)N=C(N)N2c2ccc(Cl)cc2)cc1OC (stereo not drawn) | 4% | 4% | -1 | 85% (active) | inactive | inactive | inactive | inactive
Oc1ccc2[nH]cc(C3CCN(CCC(c4ccccc4)c4ccccc4)CC3)c2c1 | 42% | 27% | -3 | 90% (active) | inactive | inactive | inactive | inactive
Oc1ccccc1CN[C@@H]1CCCC[C@H]1NCc1ccccc1O | 66% (active) | 53% (active) | 2 | 96% (active) | inactive | inactive | inactive | inactive
CCOC(=O)COc1cccc(CNc2ccc3nc(N)nc(N)c3c2)c1 | 99% (active) | 18% | 4 | 100% (active) | inactive | inactive | inactive | inactive
COc1ccc(-c2ccc(NC(=O)c3cccc(Cl)c3)cc2)cc1CN1CCC(O)CC1 | 12% | 15% | -5 | 102% (active) | inactive | inactive | inactive | inactive
COc1ccc(CCN(C)CCCCNC(=O)c2ccc(NC(=O)c3ccc(Cl)cc3)cc2)c(OC)c1 | 0% | 12% | 4 | 87% (active) | inactive | inactive | inactive | inactive
COc1ccc(Cl)cc1NC(=O)C(C)Nc1ccc(-c2ccccc2)cc1 (stereo not drawn) | 89% (active) | -1% | -1 | 91% (active) | inactive | inactive | inactive | inactive
CC(C)(C)c1ccc(NC(=O)c2ccc(CN3CCCN(CC4CCCCC4)CC3)cc2)cc1 | 64% (active) | 54% (active) | -1 | 99% (active) | inactive | inactive | inactive | inactive
Cc1cc(N[C@@H](Cc2ccccc2)C(=O)NCCOc2ccccc2)nc(NCCc2cccs2)n1 | 32% | 8% | 0 | 95% (active) | inactive | inactive | inactive | inactive
CCN(CC)CCN(Cc1ccc(-c2ccc(Cl)s2)cc1)C(=O)Cn1c(CCc2cccc(F)c2F)nc(=O)c2ccccc21 | 27% | 24% | -4 | 96% (active) | inactive | inactive | inactive | inactive
CCN(CC)CCCN(CCCN(CC)CC)c1cc(C)nc(Nc2ccc3cc(Br)ccc3c2)n1 | 73% (active) | 12% | 3 | 100% (active) | inactive | inactive | inactive | inactive
CC(C)CCN(Cc1cncn1Cc1ccccc1F)C(=O)c1cncc(-c2ccccc2)c1 | 3% | 1% | -5 | 96% (active) | inactive | inactive | inactive | inactive
O=C(NCCCNc1nc2ccccc2[nH]1)c1cccc(OC(F)(F)F)c1 | 27% | 12% | -2 | 102% (active) | inactive | inactive | inactive | inactive
O=C(Nc1cccc(C(F)(F)F)c1)NC1CCN(c2ccnc3ccccc23)C1 (stereo not drawn) | 69% (active) | 23% | -2 | 101% (active) | inactive | inactive | inactive | inactive
O=C(Nc1cccc(-c2ccc(-c3nc4ccc(F)cc4[nH]3)cc2)c1)Nc1ccc(F)c(F)c1F | 98% (active) | 53% (active) | 3 | 98% (active) | inactive | inactive | inactive | inactive
O=C(Nc1ccc2c(c1)CCN(C1CCC1)CC2)c1cn(-c2ccccc2)nc1-c1ccccc1 | 10% | 38% | 3 | 103% (active) | inactive | inactive | inactive | inactive
